These results are taken from PubChem BioAssay (NCATS).

Molecules are shown by their SMILES. Inconclusive results are not listed. Calls of active or inactive are those of the source. The call rests on the fitted dose curve; in most records, active means well fitted inhibition curve with a large enough effect; inconclusive means small, poorly fitted or top-dose-only effect; inactive means flat fitted curve, though single readings scatter.

Experiment in all cases: qHTS profiling for inhibitors of Plasmodium falciparum proliferation (AID 504749); further: nearly all actives have a fitted effect of over 60% in size
Common to all, as to details: P. falciparum in erythrocytes, SYBR Green DNA, 72 h; series mostly up to 28.7 µM

The test system of one assay is 7G8. The procedure, abridged: (§1)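 Three-day growth assay of blood-stage parasites in erythrocytes (0.3% parasitemia, 2.5% hematocrit) at 37 C, 5% CO2, quantified by SYBR Green DNA staining after overnight detergent lysis.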
The next assay concerns ATS95. The method, boiled down: as §1
Another assay relates to CP201. The method, boiled down:
as §1

A further assay has as its system CP203. The procedure, abridged:
as §1

The test system of another assay is CP250. The procedure, abridged: as §1
The test system of the next assay is CP256. The method, boiled down:
as §1

For the next assay, the system named is CP262. The procedure, abridged: as §1
The test system of the next assay is CP265. The procedure, abridged:
as §1

The next assay deals with CP269. The method, boiled down: as §1
The test system of a further assay is CP315. The procedure, abridged: as §1
For a further assay, the system named is CP325. The procedure, abridged:
as §1

In the next assay the test system is CP329. The method, boiled down:
as §1

The next assay deals with DIV30. The method, boiled down: as §1
For another assay, the system named is ECU. The procedure, abridged:
as §1

Another assay has as its system N140. The procedure, abridged:
as §1

The test system of the next assay is PAD. The method, boiled down: as §1
A further assay has as its system PC15. The procedure, abridged:
as §1

The subject of a further assay is SC27B. The method, boiled down: as §1
A further assay relates to TAB113. The procedure, abridged:
as §1

A further assay concerns TAB165. The procedure, abridged:
as §1
Potency means the concentration at half of the fitted maximal effect.

Turning to `Cc1ccc(/C=C2/C(=O)C3(C)CCC2C3(C)C)cc1` (configuration not stated), the Potency entry with 7G8, in the assay with ATS95, with CP201, in the assay with CP203, with CP250 and in the assay on CP256 was “inactive” each time. In addition, the Potency result in the assay on CP262, in the assay on CP265, in the assay with CP269, in the assay on CP315, in the assay on CP325 and in the assay with CP329 was “inactive” throughout. Besides, the Potency entry with DIV30, with ECU, with N140, with PAD, with PC15 and with SC27B was “inactive” throughout. Further, the Potency entry in the assay on TAB113 and in the assay with TAB165 was “inactive” each time.

Regarding `NC(=O)OC[C@@H]1[C@H](NC(=O)/C(=N/OCC(=O)O)c2csc(N)n2)C(=O)N1S(=O)(=O)O`, the Potency entry in the assay with 7G8, with ATS95, with CP201, with CP203, in the assay on CP250 and in the assay on CP256 was “inactive” each time. Moreover, the Potency entry in the assay with CP262, with CP265, with CP269, in the assay with CP315, in the assay with CP325 and in the assay with CP329 was “inactive” throughout. For the same molecule, the Potency result with DIV30, with ECU, in the assay on N140, in the assay on PAD, in the assay with PC15 and in the assay on SC27B was “inactive” in each case. Further, the Potency entry in the assay on TAB113 and with TAB165 was “inactive” in each case.

As for `CC(=O)N[C@H]1[C@H](O[C@@H]2c3ccc(c(Cl)c3)Oc3cc4cc(c3O[C@@H]3O[C@H](CO)[C@@H](O)[C@H](O)C3C)Oc3ccc(cc3Cl)C[C@H]3NC(=O)[C@@H](N)c5ccc(O)c(c5)Oc5cc(O)cc(c5)[C@H](NC3=O)C(=O)N[C@H]4C(=O)N[C@H]3C(=O)N[C@@H]2C(=O)N[C@@H](C(=O)O)c2cc(O)cc(O[C@H]4O[C@H](CO)[C@@H](O)C(O)[C@@H]4O)c2-c2cc3ccc2O)O[C@H](CO)[C@@H](O)[C@@H]1O` (some centres not stated), the Potency result in the assay with 7G8, with ATS95, in the assay on CP201, in the assay on CP203, in the assay with CP250 and with CP256 was “inactive” in each case. The Potency entry in the assay with CP262, in the assay with CP265, in the assay with CP269, with CP315, in the assay on CP325 and with CP329 was “inactive” in each case. The Potency entry in the assay with DIV30, in the assay on ECU, in the assay with N140, in the assay with PAD, in the assay with PC15 and with SC27B was “inactive” each time. Besides, the Potency result with TAB113 and with TAB165 was “inactive” each time.

Regarding `CCCC(=O)O[C@]1(C(=O)COC(C)=O)CC[C@H]2C3C[C@H](F)C4=CC(=O)C=CC4(C)[C@@]3(F)[C@@H](O)CC21C` (some centres not stated), the Potency with 7G8 was 11200 nM (active). In addition, the Potency entry in the assay with ATS95, with CP201, in the assay with CP203, in the assay with CP250, in the assay on CP256 and in the assay with CP262 was “inactive” throughout. The Potency entry in the assay on CP265, in the assay with CP269, in the assay on CP315, in the assay on CP325, with CP329 and with DIV30 was “inactive” throughout. The Potency result with ECU, in the assay on N140, in the assay with PC15, with SC27B and with TAB113 was “inactive” in each case.

Take `CO/N=C(/C(=O)N[C@@H]1C(=O)N2C(C(=O)O)=C(CSC(=O)c3ccco3)CSC12)c1csc(N)n1` (some centres not stated): the Potency entry in the assay on 7G8, in the assay on ATS95, in the assay on CP201, in the assay with CP203, in the assay on CP250 and in the assay on CP256 was “inactive” in each case. The Potency entry with CP262, with CP265, in the assay on CP269, with CP315, in the assay with CP325 and in the assay with CP329 was “inactive” each time. Also, the Potency result in the assay with DIV30, in the assay on ECU, with N140, in the assay with PAD, in the assay on PC15 and in the assay with SC27B was “inactive” each time. The Potency entry in the assay with TAB113 and with TAB165 was “inactive” in each case.

Take `NCCCCC(N)C(=O)O` (configuration not stated): the Potency entry in the assay with 7G8, in the assay with ATS95, in the assay on CP201, in the assay on CP203, in the assay with CP250 and in the assay on CP256 was “inactive” each time. In addition, the Potency entry in the assay with CP262, with CP265, with CP269, with CP315, with CP325 and in the assay with CP329 was “inactive” in each case. Further, the Potency entry with DIV30, in the assay on ECU, in the assay with N140, in the assay on PAD, with PC15 and in the assay on SC27B was “inactive” each time. The Potency result with TAB113 and with TAB165 was “inactive” each time.

On to `OCC(CO)NC1C[C@](O)(CO)[C@@H](O)[C@H](O)[C@H]1O` (some centres not stated), for which the Potency result in the assay with 7G8, in the assay on ATS95, in the assay with CP201, with CP203, with CP250 and in the assay on CP256 was “inactive” throughout. Moreover, the Potency entry in the assay with CP262, with CP265, in the assay with CP269, with CP315, with CP325 and with CP329 was “inactive” in each case. Moreover, the Potency entry in the assay on DIV30, in the assay on ECU, in the assay on N140, in the assay with PAD, in the assay on PC15 and in the assay on SC27B was “inactive” each time. Also, the Potency result with TAB113 and with TAB165 was “inactive” throughout.

`CC(=O)N1CC(O)CC1C(=O)O` (configuration not stated): the Potency result in the assay on 7G8, in the assay on ATS95, with CP201, in the assay with CP203, with CP250 and in the assay with CP256 was “inactive” in each case. Further, the Potency result with CP262, in the assay with CP265, with CP269, in the assay on CP315, with CP325 and in the assay on CP329 was “inactive” each time. The Potency entry in the assay with DIV30, in the assay on ECU, in the assay on N140, in the assay on PAD, in the assay with PC15 and in the assay on SC27B was “inactive” in each case. Besides, in the assay on TAB165, the Potency entry is “inactive”.

`COC1CC2CCC(C)[C@](O)(O2)C(=O)C(=O)N2CCCCC2C(=O)OC(C(C)CC2CCC(O)C(OC)C2)CC(=O)C(C)/C=C(/C)C(O)C(OC)C(=O)C(C)CC(C)C=CC=C/C=C\1C` (some centres not stated): the Potency is 1000 nM (active) with 7G8; 3550 nM (active) in the assay on ATS95; 7570 nM (active) with CP201; 1690 nM (active) in the assay on CP203; 3160 nM (active) with CP250; 3160 nM (active) with CP256. The Potency in the assay on CP265 was 2820 nM (active); in the assay with CP269, 4260 nM (active); in the assay with CP315 it was 4260 nM (active); with CP325, 5360 nM (active); in the assay with CP329 it was 4260 nM (active); in the assay with DIV30, 953 nM (active). The Potency in the assay on ECU is 2000 nM (active); in the assay on N140, 1260 nM (active); in the assay on PAD, 1260 nM (active); in the assay on PC15, 4470 nM (active); with SC27B, 2000 nM (active); in the assay with TAB113, 1410 nM (active). The Potency in the assay with TAB165 is 1120 nM (active). In addition, the Potency result in the assay on CP262 was “inactive”.

Regarding `CO/N=C(/C(=O)N[C@@H]1C(=O)N2C(C(=O)O)=C(C[n+]3ccc(N)n3CCO)CS[C@H]12)c1csc(N)n1`, the Potency entry in the assay with 7G8, in the assay with ATS95, in the assay on CP201, with CP203, in the assay on CP250 and in the assay on CP256 was “inactive” in each case. In addition, the Potency entry in the assay on CP262, in the assay with CP265, with CP269, with CP315, in the assay with CP325 and with CP329 was “inactive” throughout. The Potency entry in the assay on DIV30, in the assay on ECU, with N140, with PAD, in the assay on PC15 and in the assay with SC27B was “inactive” in each case. Moreover, the Potency entry with TAB113 and in the assay on TAB165 was “inactive” in each case.

As to `NC(=O)NC(CCC(=O)O)C(=O)O` (configuration not stated), the Potency result in the assay on 7G8, in the assay with ATS95, in the assay on CP201, in the assay on CP203, with CP250 and in the assay on CP256 was “inactive” throughout. The Potency entry in the assay on CP262, in the assay on CP265, in the assay on CP269, with CP315, in the assay on CP325 and in the assay on CP329 was “inactive” each time. The Potency result with DIV30, with ECU, with N140, with PAD, in the assay with PC15 and in the assay on SC27B was “inactive” each time. Also, the Potency result in the assay with TAB113 and with TAB165 was “inactive” each time.
